Source: PubChem
Shiga toxin inh – blocks Shiga toxin action in Vero cells. 290,000 tested, 9.2% active. AID 2315. Vero cells, Shiga toxin protein synthesis inhibition reporter. inhibition, % at 38.7 µM; in the data active = inhibition mostly above about 28%, no sharp cut-off; inactive = mostly below about 43%
LmPK inhibitor – blocks Leishmania mexicana pyruvate kinase activity. Q27686. purified LmPK, Kinase-Glo ATP luminescence, 1 h. Potency, µM (titrated, usually from 57.5 µM), usual class: inhibitors. 290,000 tested, 0.37% active
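Kinase-Glo luminescence read after 1 h RT reaction of 0.1 nM LmPK with 0.5 mM PEP and 0.1 mM ADP. Activity scaled between uninhibited and enzyme-free controls.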
CHX counter – counter-screen hit for Shiga toxin inhibitors, cycloheximide | 300,000 tested, 12% active | cell reporter, cycloheximide protein synthesis inhibition counterscreen | max response, %; in the data active = max response mostly above about 13%, no sharp cut-off; inactive = mostly below about 14%; note: read at 38.3 µM for the half of the compounds with a filed dose
NS1 function inh – blocks influenza NS1 protein function; Potency, µM (doses to about 46.1 µM); 270,000 tested, 0.4% active; AID 2326; calls by dose curve; note: actives are rising curves; nearly all actives have a fitted effect of over 50% in size
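In this qHTS, NS1 from influenza A is expressed in budding yeast, where it slows growth. Cells are switched from glucose to 2% galactose medium (pH 6.0, -URA), treated with compound, and growth recovery is read at OD600.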
Giardia FBPA inh – blocks Giardia fructose-bisphosphate aldolase activity; 290,000 tested, 0.71% active; purified Giardia FBPA; Potency, µM (series often up to 59.6 µM), usual class: inhibitors; A8B2U2; note: nearly all actives have a fitted effect of over 55% in size
Target sequence (A8B2U2 whole entry, looked up): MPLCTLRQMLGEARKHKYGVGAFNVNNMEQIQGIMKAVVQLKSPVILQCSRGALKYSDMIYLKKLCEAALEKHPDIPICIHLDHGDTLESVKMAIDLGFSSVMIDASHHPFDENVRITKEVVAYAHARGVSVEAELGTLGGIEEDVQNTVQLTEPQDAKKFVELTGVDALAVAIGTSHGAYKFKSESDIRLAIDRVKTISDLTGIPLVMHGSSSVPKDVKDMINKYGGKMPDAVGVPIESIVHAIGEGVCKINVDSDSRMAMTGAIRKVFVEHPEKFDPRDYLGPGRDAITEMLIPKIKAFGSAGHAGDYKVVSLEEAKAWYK
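Giardia FBPA (40 nM reagent) was preincubated 10 min at RT with compound (up to 57.5 uM final), then substrate plus GAPDH/TPI/NAD/arsenate coupling system with diaphorase/resazurin was added; resorufin fluorescence (525/598 nm) was read after 20 min.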
Large screens that a line does not name were inactive; ! = repeats disagree. This is a sample that favours compounds with a hit; in the whole collection about 14% have one here. Unless noted, calls come from the whole dose curve; as a rule, active = well fitted curve in the direction sought with a large enough effect; inconclusive = small, poorly fitted or top-dose-only effect, or another doubt; inactive = no such curve, though single readings can be large; an effect the other way counts as inactive or inconclusive.

N#CC(C(=O)c1ccco1)c1ccccn1 (stereo not given)	CHX counter 16.6
COc1ccc(N=c2cc(-c3ccc(OC)cc3)oc3ccccc23)cc1	none
COc1cc(/C=N\n2cnnc2)ccc1OCC(=O)Nc1ccc(C)cc1	none
CCOc1cc(/C=N/NC(=O)c2cc(C)n(-c3ccc(F)cc3)c2C)ccc1O	Shiga toxin inh 87, CHX counter 22
C=C1C(=O)O[C@H]2[C@H]1[C@@H](O)CC(=C)[C@@H]1CC(=O)[C@@H](C)[C@H]21	Shiga toxin inh 36, CHX counter 32
CNC(=O)CCc1nc(-c2ccc(C(C)(C)C)cc2)no1	CHX counter 41
Cc1cc(NC(=O)c2noc3c2CCCCC3)nn1Cc1ccc(Cl)cc1	none
Cc1ccsc1-c1nc(CN(C)C(C2CC2)C2CC2)c(C)o1	none
Clc1ccc(SCc2csc(N3CCOCC3)n2)cc1	Shiga toxin inh 54, CHX counter 33
Cc1cc(C)c(S(=O)(=O)Nc2ccc(O)c(Sc3ncn[nH]3)c2)cc1C	Giardia FBPA inh inconclusive
Nc1nc(Cl)cc(NCCc2ccccc2)n1	CHX counter 15 (no result: NS1 function inh)
S=C(N/N=C/c1cccs1)NC1CC2CCC1C2 (stereo not given)	Shiga toxin inh 47, CHX counter 24
O=C(COC(=O)c1ccccc1Br)NCCc1ccc(F)cc1	CHX counter 30.8
CCOc1ccc(N2CC(C(=O)Nc3ccc(S(=O)(=O)NCC4CCCO4)cc3)CC2=O)cc1 (stereo not given)	none
COc1cc(/C=C2/CCc3ccccc3C2=O)cc(OC)c1OC	none
O=C(Nc1ncccn1)c1ccc([N+](=O)[O-])cc1	none (no result: NS1 function inh)
O=C(Cc1ccc([N+](=O)[O-])cc1)c1ccc(O)cc1O	Shiga toxin inh 61.2, CHX counter 16.2
Oc1ccc(/C=C/c2nc(-c3ccccc3O)n(-c3ccccc3)n2)cc1	none
Nc1nn2cc(-c3ccccc3)nc2c2ccccc12	Shiga toxin inh 70, CHX counter 30 (no result: NS1 function inh)
COC(=O)c1sccc1-c1ccc(C(N)=O)o1	none
Cc1cc(-c2nnc(SCC(=O)Nc3ccccc3C)n2N)n[nH]1	none (no result: Giardia FBPA inh)
O=c1c2ccccc2nc(/C=C/c2ccc([N+](=O)[O-])o2)n1CCCO	CHX counter 17.7
O=C(c1cnccn1)N1CCC2(CCCN(Cc3ccncc3)C2)CC1	none (no result: Shiga toxin inh, LmPK inhibitor, CHX counter, NS1 function inh)
CCN(C(=S)Nc1cc(S(=O)(=O)N2CCOCC2)ccc1Cl)c1cccc2ccccc12	Giardia FBPA inh 7.1µM
Cc1nc(NC(=O)CCl)sc1C(=O)N(C)C	none
C/C(CC(=O)Nc1ccc2c(c1)OCCO2)=N\NC(=O)Cc1ccccc1	none (no result: Giardia FBPA inh)
Clc1ccc(-c2nnc(-c3ccccc3Cl)o2)cc1	Shiga toxin inh 114.6, CHX counter 46.3
COc1ccc(-c2cnc(SCC(=O)Nc3ccc4c(c3)OCO4)n2Cc2ccco2)cc1	CHX counter 14
Cc1cc(=O)cc(C)n1-c1ccccc1Br	none
Cc1nc(C(C)NC(=O)c2cc(COc3ccc(C)c(C)c3)on2)c(C)s1 (stereo not given)	Shiga toxin inh 125, CHX counter 41
CCCC/C=C/[C@H](c1ccccc1)[C@H](CO)Cc1ccc2ccccc2c1	none (no result: LmPK inhibitor, NS1 function inh)
COc1ccc(NC(=O)c2cc(-c3ccncc3)nc3ccc(Br)cc23)cc1OC	none
O=C(CSc1ccc2ccccc2n1)c1ccc2c(c1)OCO2	Shiga toxin inh 104.3, CHX counter 53.5
Cc1cc(C(=O)Nc2ccc(N3CCCCC3)cc2)no1	LmPK inhibitor inconclusive, CHX counter 16
O=C(CSc1nc(C2CC2)nc2ccccc12)N1CCCCC1	none
CN1CCN(C(=O)c2cc3ccccc3[nH]2)CC1	none (no result: Shiga toxin inh)
CC(C)(C)c1ccc(C(=O)N/C(=C\c2cccc([N+](=O)[O-])c2)C(=O)Nc2cccc(C(=O)O)c2)cc1	NS1 function inh inconclusive
O=c1c2ccccc2nc(COc2ccccc2)n1/N=C/c1cn[nH]c1-c1ccccc1	Shiga toxin inh 44
Brc1ccc(-c2ncc(-c3ccccc3)cn2)cc1	Shiga toxin inh 136, CHX counter 46
COc1ccccc1-n1c(SCC(=O)N2CCOCC2)nc(O)cc1=O	NS1 function inh inconclusive
CCCCn1cnc2c(sc3nc4c(cc32)CSC(C)(C)C4)c1=O	Shiga toxin inh 55, CHX counter 78
O=c1cnc2cnc(Oc3cccc(Cl)c3)nc2n1Cc1ccc(F)cc1	none (no result: Shiga toxin inh, LmPK inhibitor, CHX counter, NS1 function inh)
COc1ccccc1-c1ccc2ncnc(N3CCNCC3)c2c1	none (no result: Shiga toxin inh, LmPK inhibitor, CHX counter, NS1 function inh)
Cc1cccc(/C=N/NC(=O)c2cccc(NC(=O)c3ccccc3)c2)n1	CHX counter 14.3
CCC(C)c1ccc(NC(=S)NC(C)C2CCCO2)cc1 (stereo not given)	Shiga toxin inh 38, CHX counter 10
Cc1ccccc1OCCNC(=O)/C=C/c1ccc([N+](=O)[O-])cc1	none
Fc1cccc(F)c1-c1nc(-c2ccc(Cl)cc2)no1	Shiga toxin inh 63, CHX counter 56
COc1ccc(C(=O)Nc2ccnn2C2CCN(C(=O)c3cccnc3)CC2)cc1	Shiga toxin inh 60, CHX counter 30 (no result: Giardia FBPA inh)
COc1ccc(NC(=O)CSc2ccccc2)cn1	Shiga toxin inh 49, CHX counter 27 (no result: NS1 function inh)
COCCNC(=O)Cn1ccc2cc(S(=O)(=O)N3CCCCC3)ccc21	none
O=C(Nc1nnc(-c2cccs2)o1)c1cccc(C(F)(F)F)c1	none
COc1ccc(OCCSc2nnc3sc4ccccc4n23)cc1	CHX counter 59.7
COc1cc(CN2CCN(C(=O)c3cccc4ccccc34)CC2)cc(OC)c1O	Giardia FBPA inh inconclusive (no result: Shiga toxin inh)
Cc1cccc(NC(=O)c2cc(-c3cc(Cl)ccc3O)n[nH]2)c1	Shiga toxin inh 76, CHX counter 37
Cc1c(-c2ccccc2)[nH]n2c(=O)c3c(nc12)CCCC3	Shiga toxin inh 44, CHX counter 29
Cc1ccc(NC(=O)NNC(=O)C2CC(c3cccs3)=NO2)cc1 (stereo not given)	none
COc1cc(C(=O)Oc2ccccc2/C=N/NC(=O)c2ccc(C)cc2)cc(OC)c1OC	Shiga toxin inh 118, CHX counter 87
CC(=O)Nc1nnc(CSCc2ccccc2F)s1	CHX counter 23
Cc1ccc(C(=O)NC2CCCCNC2=O)cc1 (stereo not given)	Shiga toxin inh 93.8, CHX counter 28.6
O=C(Nc1ccccc1Cc1ccccc1)c1oc2ccccc2c1COc1ccccc1	none
Cc1ccc(NC(=O)CN(C)C(=O)CSc2nc3ccccc3c(=O)n2Cc2ccco2)cc1	none
O=C(/C=C/c1ccc(Cl)c(Cl)c1)N1CCc2ccccc21	Shiga toxin inh active, CHX counter 24.1
CCCN1CN=C(Nc2nc3ccccc3o2)NC1	Shiga toxin inh 129.5, CHX counter 32.3
CC(O)C(=O)N/N=C/c1cccc(Cl)c1Cl (stereo not given)	CHX counter 19.8
CCOC(=O)c1ccc(NC(=S)N2CCN(CCO)CC2)cc1	none
O=C(Nc1ccc2nccnc2c1)Nc1ccccc1Cl	Shiga toxin inh 61.8, CHX counter 31.7, Giardia FBPA inh inconclusive
CCn1c(SCC(=O)Nc2ccc(C(C)=O)cc2)nc2nc3c(cc2c1=O)COC(C)(C)C3	Shiga toxin inh 122.4, CHX counter 31.7
COc1ccc(CN2CCNC(=O)C2CC(=O)NCC(C)(C)N2CCOCC2)cc1C (stereo not given)	none (no result: Giardia FBPA inh)
CS(=O)(=O)Nc1cccc(-c2cncnc2-n2ccnc2)c1	none (no result: Shiga toxin inh, LmPK inhibitor, CHX counter, NS1 function inh)
N/C(=N\OC(=O)Cc1ccc([N+](=O)[O-])cc1)c1cccc(Br)c1	none
COc1cc(Cl)c(C)cc1NC(=O)c1ccc2c(c1)OCO2	none
